The results in this text go back to PubChem BioAssay.

In assay [1] the test system is Aerobactin synthetase IucA (Klebsiella pneumoniae). Briefly: inhibition of K. pneumoniae IucA enzyme – biochemical, Tocris library, absorbance (AID 1345561; call rule not given here;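 also: 100% = enzyme without compound and 0% = no enzyme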). Conditions: purified IucA enzyme assay, absorbance (OD) read-out; stronger effect = lower value;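 tested at 8 µM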.
Assay [2] can be described thus: viability loss with induced miR-34 in A549 – imaging, A549 dox-inducible miR-34, nuclei and caspase counts, primary screen (AID 1347080). Conditions: A549 miR-34 inducible, Hoechst nuclei count, 48 h.
The nature of assay [3]: galactose survival enhancers in mitochondrial complex I cybrids – cell-based, galactose medium, ATP luminescence, primary screen (AID 1645843;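 active = z-score of at least 1.8 in each of two replicates, scored against plate mean and spread of sample wells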;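 also: positive z means more ATP and so rescue of galactose-driven cybrid death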). Conditions: complex I mutant cybrid cells, 72 h, stronger effect = higher value.
Where [4] appears, read: stronger effect = lower value, cell number ratio, induced over uninduced.
Where [5] appears, read: measured here: relative caspase fold change +Dox/-Dox.
Setting [6] is: measured here: total cells with miR-34 induction, stronger effect = lower value.
[7] abbreviates: measured here: total cells without miR-34 induction.

“And” between values parts separate entries of the source, which are not always exact repeats. Equal entries are not always repeated. The source made the active and inactive calls.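 The calls were made as follows, unless noted: active = compounds whose cell count with miR-34 switched on is under 0.7 times the count with it off; inactive = the rest.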

For `CCCCCCCNS(=O)(=O)c1cccc2c(Cl)cccc12`, the remaining activity in assay [1] was 95% (inactive). Besides, the values for the fold change in assay [2] (setting [4]) and in assay [2] (setting [5]) were 0.865 (inactive) and 0.629, respectively. Also, the cell count turned out to be 8130 in assay [2] (setting [6]) and 9410 in assay [2] (setting [7]). Moreover, in assay [3], the z-score was -0.5 (inactive).

Turning to `Nc1nc2c(nc(Br)n2[C@@H]2O[C@@H]3COP(=O)(O)O[C@H]3[C@H]2O)c(=O)[nH]1`, the remaining activity in assay [1] was 113% (inactive). The fold change in assay [2] (setting [4]) is 0.972 (inactive); in assay [2] (setting [5]), 0.761. Further, the cell count amounted to 9650 in assay [2] (setting [6]) and 9930 in assay [2] (setting [7]). In addition, in assay [3], the z-score was -0.25 (inactive).

Consider `NCCCCCc1cnc[nH]1`, for which the remaining activity in assay [1] is 118% (inactive). Besides, the fold change in assay [2] (setting [4]) was 0.92 (inactive); in assay [2] (setting [5]), 0.639. The cell count in assay [2] (setting [6]) stood at 9140; in assay [2] (setting [7]), 9930. Besides, the z-score in assay [3] was -0.155 (inactive).

For the compound `COc1cc2c(cc1OC)-c1cc3nc4ccccc4nc3n1C(C)(C)C2`, in assay [1], the remaining activity was 119% (inactive). In addition, the figures for the fold change in assay [2] (setting [4]) and in assay [2] (setting [5]) were 1.11 (inactive) and 0.782, respectively. Moreover, the cell count in assay [2] (setting [6]) worked out at 4000; in assay [2] (setting [7]) it was 3590. The z-score in assay [3] was -0.79 (inactive).

For `Clc1cccc2c1CN(C1=NCCN1)C2`, in assay [1], the remaining activity was 99.4% (inactive). Moreover, the values for the fold change in assay [2] (setting [4]) and in assay [2] (setting [5]) were 0.914 (inactive) and 0.792, respectively. In addition, the cell count in assay [2] (setting [6]) stood at 9080; in assay [2] (setting [7]), 9940. In assay [3], the z-score is -0.085 (inactive).

For `c1cc2c3c(c1)c1c(n3CCNC2)CCCC1`, in assay [1], the remaining activity is 120% (inactive). Also, the fold change in assay [2] (setting [4]) is 0.921 (inactive); in assay [2] (setting [5]) it was 1.32. Also, the cell count turned out to be 7680 in assay [2] (setting [6]) and 8340 in assay [2] (setting [7]). The z-score in assay [3] is -0.505 (inactive).

Turning to `COc1cc(/C=C/c2ccc(OC)cc2OC)cc(OC)c1`, the remaining activity in assay [1] was 117% (inactive). In addition, the fold change in assay [2] (setting [4]) was 0.956 (inactive) and 0.973 (inactive); in assay [2] (setting [5]), 1.53 and 0.719. Besides, the cell count in assay [2] (setting [6]) is 1820 and 3000; in assay [2] (setting [7]) it was 1910 and 3090. Further, the z-score in assay [3] was -0.41 (inactive).

As for `N[C@H](C(=O)O)c1ccc(O)c(C(=O)O)c1`, the remaining activity in assay [1] was 98.7% (inactive). Besides, the fold change in assay [2] (setting [4]) is 0.912 (inactive); in assay [2] (setting [5]) it was 0.711. The cell count came to 8900 in assay [2] (setting [6]) and 9760 in assay [2] (setting [7]). In addition, in assay [3], the z-score was -0.325 (inactive).

As for `O=C(c1ccc2c(c1)OCO2)N1CCCCC1`, in assay [1], the remaining activity is 118% (inactive). The fold change was 0.987 (inactive) in assay [2] (setting [4]) and 0.905 in assay [2] (setting [5]). Also, the cell count in assay [2] (setting [6]) came out at 9020; in assay [2] (setting [7]) it was 9140. In addition, the z-score in assay [3] was -0.205 (inactive).

As to `COC(=O)C1=C(C)NC(C)=C(C(=O)NCCCN2CCC(c3ccccc3)(c3ccccc3)CC2)C1c1ccc([N+](=O)[O-])cc1` (stereo not given), in assay [1], the remaining activity is 98% (inactive). In addition, the fold change is 0.668 (active) in assay [2] (setting [4]) and 1.88 in assay [2] (setting [5]). For the same compound, the results for the cell count in assay [2] (setting [6]) and in assay [2] (setting [7]) were 294 and 441, respectively. Also, the z-score in assay [3] is -0.7 (inactive).

With `N[C@@H]1CCN(O)C1=O`, the remaining activity in assay [1] is 121% (inactive). Also, the results for the fold change in assay [2] (setting [4]) and in assay [2] (setting [5]) were 0.981 (inactive) and 0.836, respectively. Moreover, the cell count in assay [2] (setting [6]) is 9080; in assay [2] (setting [7]), 9260. The z-score in assay [3] is 0.66 (inactive).

In the case of `C/C(O)=C1/C(=O)[C@@H]2[C@H]3c4c[nH]c5cccc(c45)C[C@H]3C(C)(C)N2C1=O`, the remaining activity in assay [1] was 119% (inactive). In addition, the fold change in assay [2] (setting [4]) was 0.988 (inactive); in assay [2] (setting [5]), 1.54. Moreover, the cell count was 6050 in assay [2] (setting [6]) and 6130 in assay [2] (setting [7]). Moreover, the z-score in assay [3] was -0.525 (inactive).

Consider `CC(N)=NCCCC[C@H](N)C(=O)O`, for which the remaining activity in assay [1] was 91.3% (inactive). The results for the fold change in assay [2] (setting [4]) and in assay [2] (setting [5]) were 0.958 (inactive) and 0.902, respectively. Moreover, the cell count in assay [2] (setting [6]) amounted to 8960; in assay [2] (setting [7]), 9350. For the same compound, in assay [3], the z-score is 0.135 (inactive).

For `CCCNC(=O)N1N=C(c2ccc(N)cc2)c2cc3c(cc2C1C)OCO3` (stereo not given), in assay [1], the remaining activity was 101% (inactive). For the same compound, the fold change in assay [2] (setting [4]) was 0.903 (inactive); in assay [2] (setting [5]), 1.06. For the same compound, the cell count is 8160 in assay [2] (setting [6]) and 9040 in assay [2] (setting [7]). For the same compound, in assay [3], the z-score was 0.065 (inactive).

With `CC(C)[C@H]1c2ccc(F)cc2CC[C@@]1(CCN(C)CCCc1nc2ccccc2[nH]1)OC(=O)C1CC1`, the remaining activity in assay [1] is 104% (inactive). For the same compound, the fold change in assay [2] (setting [4]) was 0.792 (inactive); in assay [2] (setting [5]), 1.77. The results for the cell count in assay [2] (setting [6]) and in assay [2] (setting [7]) were 263 and 332, respectively. Also, the z-score in assay [3] was -0.705 (inactive).

For the compound `Cc1c(C2CCN(CCc3ccccc3)CC2)noc1-c1ccc(Cl)cc1`, the remaining activity in assay [1] was 92.3% (inactive). Besides, the values for the fold change in assay [2] (setting [4]) and in assay [2] (setting [5]) were 0.891 (inactive) and 0.892, respectively. The cell count in assay [2] (setting [6]) came out at 6770; in assay [2] (setting [7]) it was 7590. Also, the z-score in assay [3] was -0.21 (inactive).

Turning to `O[C@@H]1[C@H](O)[C@@H](CCl)O[C@H]1n1cnc2c(NC3CC4CCC3C4)ncnc21` (stereo not given in full), in assay [1], the remaining activity is 108% (inactive). In addition, the fold change in assay [2] (setting [4]) was 0.921 (inactive); in assay [2] (setting [5]), 1.85. Also, the values for the cell count in assay [2] (setting [6]) and in assay [2] (setting [7]) were 8570 and 9310, respectively. Also, the z-score in assay [3] was 1.96 (inactive).

As for `CN1CCN(C(=O)c2nc3ccc(Cl)cc3[nH]2)CC1`, the remaining activity in assay [1] was 102% (inactive). Besides, the results for the fold change in assay [2] (setting [4]) and in assay [2] (setting [5]) were 0.91 (inactive) and 1.56, respectively. For the same compound, the cell count in assay [2] (setting [6]) stood at 8900; in assay [2] (setting [7]), 9780. The z-score in assay [3] is 0.84 (inactive).

As for `O=C(NCCCN1CCCCCC1)C(c1ccccc1)C1CCCCC1` (stereo not given), the remaining activity in assay [1] was 115% (inactive). For the same compound, the results for the fold change in assay [2] (setting [4]) and in assay [2] (setting [5]) were 0.949 (inactive) and 0.832, respectively. Moreover, the results for the cell count in assay [2] (setting [6]) and in assay [2] (setting [7]) were 8370 and 8820, respectively. The z-score in assay [3] is -0.905 (inactive).

With `Clc1cccc(C=NC=Nc2cccc(Cl)c2)c1`, the remaining activity in assay [1] is 117% (inactive). The fold change is 0.902 (inactive) in assay [2] (setting [4]) and 0.788 in assay [2] (setting [5]). Further, the figures for the cell count in assay [2] (setting [6]) and in assay [2] (setting [7]) were 8200 and 9090, respectively. Further, in assay [3], the z-score was 0.99 (inactive).
